Tau FP inhib – blocks human tau fibril formation measured by polarization. P10636. actives 0.39% (n = 280,000). AID 1468. K18 P301L tau heparin fibrillization, Alexa594 FP, 6 h. Potency, µM (doses to about 57.7 µM), inactives show top-dose activity, negative = inhibition, most hits filed as inhibitors; further: potency means the concentration at half of the fitted maximal effect; nearly all actives have a fitted effect of over 55% in size
Target sequence (P10636 561-689 P618L limits assumed): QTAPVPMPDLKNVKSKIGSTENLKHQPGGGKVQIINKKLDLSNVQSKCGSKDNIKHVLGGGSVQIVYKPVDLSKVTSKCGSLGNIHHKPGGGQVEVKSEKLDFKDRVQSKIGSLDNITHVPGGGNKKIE
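Compound effects on tau fibrillization are measured by Alexa 594 fluorescence polarization (ex 555, em 632 nm). K18 P301L tau is used at 15 uM with 0.24 uM labeled tracer, and 20 uM heparin induces aggregation over 6 hr at 37 C.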
FBPA coupling cs – counter-screen for Giardia aldolase inhibitors: coupling enzyme system | coupling enzyme system counterscreen, AmpLite Red fluorescence | activity change, negative = inhibition, % at 58.2 µM, hits read low | actives 0.67% (n = 290,000) | AID 2472; in the data active means activity change below about -30%
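Final compound at 57.5 uM, incubated 10 min at RT with coupling enzyme reagent (glyceraldehyde-3-phosphate), then 20 min with substrate and AmpLite Red detection. Fluorescence read at 525/598 nm; tests interference with the coupling assay, not aldolase inhibition.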
G9a block – blocks human histone lysine methyltransferase G9a | Q96KQ7 | G9a H3K9 monomethylation, AlphaScreen, 2 h | Potency, µM (highest dose often 102 µM), without a hit: top-dose activity, negative = inhibition, actives largely listed as inhibitors | actives 8.8% (n = 350,000) | AID 504332; further: potency means the concentration at half of the fitted maximal effect; nearly all actives have a fitted effect of over 75% in size
Target sequence (Q96KQ7 913-1193 limits assumed): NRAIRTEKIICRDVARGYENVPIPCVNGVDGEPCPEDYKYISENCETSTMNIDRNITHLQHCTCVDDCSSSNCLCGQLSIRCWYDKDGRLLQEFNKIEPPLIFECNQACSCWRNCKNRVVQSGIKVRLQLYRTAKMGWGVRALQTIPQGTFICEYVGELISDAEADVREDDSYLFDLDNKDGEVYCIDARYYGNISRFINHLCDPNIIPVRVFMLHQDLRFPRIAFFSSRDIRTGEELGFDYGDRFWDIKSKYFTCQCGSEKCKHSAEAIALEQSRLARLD
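Enzyme 20 nM + cpd, 15 min RT; add b-H3K9 pep 500 nM / SAM 20 uM; 2 h RT; anti-H3K9me1 Ab 0.5 ug/mL + SA donor / anti-rabbit acceptor beads 20 ug/mL each, 10 min; AlphaScreen read.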
Tau ThT inhib – blocks human tau fibril formation measured by thioflavin T; P10636; recombinant tau K18 P301L, heparin-induced fibrillization, ThT fluorescence; Potency, µM (doses to about 57.4 µM), for the others: top-dose activity, negative = inhibition, actives largely listed as inhibitors; AID 1460; actives 2.1% (n = 270,000); further: potency means the concentration at half of the fitted maximal effect; nearly all actives have a fitted effect of over 55% in size
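Heparin-induced (20 uM) aggregation of recombinant human K18 P301L tau, 15 uM unlabeled with 0.24 uM labeled, pH 7 acetate buffer, 6 hr at 37 C with compound. Fibrils quantified by 30 uM ThT fluorescence after 1 hr ambient incubation.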
Sfp PPTase inh – blocks B. subtilis Sfp PPTase activity; actives 3.5% (n = 310,000); Q9F4F7; Potency, µM, for the others: largest response in the series, negative = inhibition, most hits filed as inhibitors; Biochemical Sfp PPTase activity, qHTS; AID 1490;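 further: the enzyme is Sfp with the accession as filed and its product quenches rhodamine fluorescence; potency means the concentration at half of the fitted maximal effect; 0% = enzyme reaction without inhibitor and -100% = no enzyme wells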
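Fluorescence-quenching assay with 15 nM Sfp, 5 uM rhodamine-CoA and 12.5 uM BHQ-2-labelled ybbR peptide in pH 7.6 Hepes/MgCl2 buffer. Enzyme was pre-incubated with compound for 15 min at room temperature. Rate was taken from the 30-min fluorescence change (525/598 nm).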
Tau fluor counter – counter-screen for tau fibril formation inhibitors; tau K18 P301L (four-repeat tau fragment) Alexa594 fluorescence, heparin fibrillization; Potency, µM (titrated, usually from 57.7 µM), for the others: at the highest dose activity change, negative = decrease; actives 0.93% (n = 280,000); AID 1463; further: potency means the concentration at half of the fitted maximal effect; nearly all actives have a fitted effect of over 55% in size
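Human K18 P301L tau (15 uM unlabeled plus 0.24 uM Alexa 594-labeled, final) in 100 mM sodium acetate pH 7 was mixed with compound and 20 uM heparin and incubated 6 hr at 37 C.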
An asterisk follows results filed as active; ? = inconclusive; / = no result shown; [ ] = another dose, or the depositor's remark. Hits are enriched below; roughly 11% of the tested compounds scored in any of these assays. Unless noted, the call rests on the fitted dose curve; in most records, active means well fitted curve in the direction sought with a large enough effect; inconclusive means small, poorly fitted or top-dose-only effect, or another doubt; inactive means no such curve, though single readings can be large; an effect the other way counts as inactive or inconclusive. Unless noted, on the % scale 0 is the no-effect control and ±100 the full control effect.

SMILES | Tau FP inhib | FBPA coupling cs | G9a block | Tau ThT inhib | Sfp PPTase inh | Tau fluor counter
CCN(CC)CCCNC(=O)CN1C(=O)COc2ccc(S(=O)(=O)N3CCC(C)CC3)cc21 | -14% | / | -10%[59 µM] | 2% | / | -13%
COC(=O)CNC(c1ccccc1)c1cc(Br)ccc1NC(=O)CCN1CCOCC1 (centres undefined) | 5% | -1 | 3.2µM* | 8% | 32µM* | 7%
Cc1cc(C)c(Cn2c(C(O)c3ccccc3)nc3ccccc32)c(C)c1 (centres undefined) | -4% | / | 2%[59 µM] | -14% | / | -17%
O=C(Nc1ccc([N+](=O)[O-])cc1)Nc1ccc(OC(F)F)c(Cl)c1 | 10µM* | 0 | -2% | ? | -4% | ?
CCCCC(=O)Nc1c(O)c2ccccc2[nH]c1=O | -6% | 3 | ? | -1% | 10% | 5%
CC(C)(C)C(=O)c1sc(Nc2ccccc2)nc1N | 19% | 0 | 25µM* | ? | ? | ?
CN(c1ccccc1)S(=O)(=O)c1ccc(Cl)c(C(=O)Nc2nn[nH]n2)c1 | 1% | 7 | 28µM* | 3% | -12% | 0%
Cn1c(=O)c(=O)n(C)c2cc(N3CCCC3)c(NC(=O)c3ccccc3Cl)cc21 | -1% | / | -40%[59 µM] | -10% | / | 2%
COc1ccc(OC)c(S(=O)(=O)N2CCC(C(=O)NC3CCCCCC3)CC2)c1 | / | -3 | 9% | / | 9% | /
Cc1ccc(Nc2cc(C(=O)NCc3cccs3)c3ccccc3n2)c(C)c1 | -11% | / | 4%[59 µM] | -5% | / | -27%
O=C(CSC1=NCCS1)Nc1nc2c(s1)CCCC2 | -8% | -1 | 40µM* | ? | 56µM* | -19%
O=c1c2ccccc2sn1-c1ccc(S(=O)(=O)N2CCCC2)cc1 | ? | -3 | / | 11µM* | 3.2µM* | -16%
COc1ccccc1Nc1nc(-c2sc(NC(=O)c3ccccc3)nc2C)cs1 | 7% | -2 | ? | ? | 1% | ?
Cc1ccc(/C=C/c2onc(C)c2S(=O)(=O)N2CCC(C(=O)N3CCC(N(C)C(C)C)CC3)CC2)cc1 | 11% | / | -4%[59 µM] | 6% | / | 7%
COc1ccccc1-c1nc(S(=O)(=O)c2ccc(Cl)cc2)c(N2CCCCCC2)o1 | 11% | / | ? | -5% | / | -16%
CC1(OC(=O)C2CCCC2)C(=O)C=C2C=C(c3ccsc3)N(c3ccccc3)C=C2C1=O (centres undefined) | ? | 0 | 15%[12.7 µM] | ? | -13% | -3%[11.6 µM]
CC(C)OCC(O)CN1CCC(Cc2ccccc2)CC1 (centres undefined) | / | -1 | -3% | / | 6% | /
O=C(OCC(=O)N1CCN(C(=O)c2ccco2)CC1)c1cc(-c2cccc(Br)c2)nc2ccccc12 | 2% | 1 | 14µM* | ? | -5% | ?
COc1cc(/C=N/Nc2nc(C)cc(=O)[nH]2)cc(OC)c1O | / | -1 | 28µM* | / | ? | /
Cc1ccc([N+](=O)[O-])cc1NC(=O)Cc1cccs1 | -10% | 1 | 45µM* | ? | -15% | -21%
O=S1(=O)[C@H]2C[C@@H]3C=C[C@@]2(CN1Cc1cccc(F)c1)O3 | / | 0 | 7% | / | 11% | /
COc1ccc(Nc2cc(C)nc3ccc(OC)cc23)cc1 | / | -2 | / | / | -14% | /
c1ccc(Cn2c(SCc3nc4ccccc4s3)nnc2-c2ccco2)cc1 | -2% | -1 | 7.1µM* | -18% | 20µM* | 1%
COC(=O)c1ccc(/C=N/Nc2nc(-c3ccc(Cl)cc3Cl)cs2)cc1 | 6% | 2 | 50µM* | ? | 10% | -19%
Clc1cccc(CN2CCCCCCC2)c1Cl | -4% | 1 | 10µM* | -2% | ? | -3%
SMILES | Tau FP inhib | FBPA coupling cs | G9a block | Tau ThT inhib | Sfp PPTase inh | Tau fluor counter
CCN(CC)CCCn1c2c(c(SCC(=O)Nc3cccc4ccccc34)nc1=O)CCC2 | / | / | 40µM* | / | / | /
CCc1ccccc1N(CC(=O)N1CCN(c2ccc(F)cc2)CC1)S(C)(=O)=O | 1% | -1 | 79µM* | -3% | 15% | -1%
CCc1ccc(NC(=O)Cn2nnc(C(=O)NCc3ccc(C)cc3)c2N)cc1 | -3% | / | -5%[59 µM] | -2% | / | -4%
CC(C)CCC(CCNCc1ccccn1)c1ccc2c(c1)OCO2 (centres undefined) | / | 0 | 16µM* | / | -21% | /
O=C(O)CC/C(=C\c1ccc(N2CCOCC2)c([N+](=O)[O-])c1)c1nc2ccccc2s1 | -3% | 1 | ? | 7.9µM* | 17% | -12%
CCOc1ccc(N2C(=O)C(=O)/C(=C(/O)c3ccccc3)C2c2ccccc2[N+](=O)[O-])cc1 (centres undefined) | 1% | 12 | 45µM* | ? | ? | -11%
COc1cc(/C=C2\SC(c3ccc(C)cc3)=NC2=O)cc(OC)c1OC | ? | -2 | 1µM* | 14µM* | ? | -27%
NC(=O)c1ccc(N=Nc2c(O)c3ccccc3[nH]c2=O)cc1 | ? | 3 | ? | 0.5µM* | -8% | -19%
CCN1CCN(Cc2ccc(NC(=O)c3ccc(C)c(/C=C/c4cnc(Nc5cc(N6CCNCC6)nc(C)n5)cn4)c3)cc2C(F)(F)F)CC1 | / | -4 | 28µM* | / | 56µM* | /
CCOc1ccc(-n2nc3ccc(NC(=O)c4cccc(F)c4)cc3n2)cc1 | ? | / | 4%[59 µM] | ? | / | -6%
O=C(c1cccc([N+](=O)[O-])c1)N1CCN(c2ccc(Cl)cc2)CC1 | 6% | 3 | ? | -4% | -5% | -8%
CS/C(N)=N/N=C/c1cc(Br)cc(Br)c1O | ? | 1 | 70%[59 µM] | ? | 13% | ?
C[C@@H]1NC(=O)[C@H](CCC(N)=O)NC(=O)c2cc([N+](=O)[O-])cc(I)c2NCC[C@@H](C(N)=O)NC1=O | -4% | -1 | 11µM* | ? | 2% | -25%
CC(C)(Oc1ccc(Cl)cc1)C(=O)NCc1ccc(S(N)(=O)=O)cc1 | -5% | 2 | 45µM* | -2% | 17% | -6%
CCCN1C(=O)/C(=C/c2ccco2)SC1=Nc1ccc(OC)cc1 | -4% | 2 | ? | ? | ? | -18%
COc1ccc(Cl)cc1-c1nc(SCC(=O)N(C)C)n[nH]1 | -6% | 1 | -3% | -8% | 18% | -9%
COc1ccccc1C(=O)NNC(=O)c1ccccc1Br | / | 1 | -5%[0.501 µM] | / | 20% | /
CCN(Cc1ccccc1)Cc1ccc(OCc2ccccc2)cc1 | / | 1 | / | / | -28% | /
